Measured values taken from PubChem BioAssay AID743266 (National Center for Advancing Translational Sciences (NCATS), 2014).
Among all 410,000 compounds or so, about 310 (0.076%) were called active. Not shown: some 2% with an inconclusive outcome. What follows is part of a selection rich in actives, with near analogues and random picks from the rest. A number with no mark means an inactive call. The call rests on the fitted dose curve; in most records, active means well fitted activation curve with a large enough effect; inconclusive means small, poorly fitted or top-dose-only effect, or another doubt; inactive means no such curve, though single readings can be large or run the other way.

Biological target: Parathyroid hormone/parathyroid hormone-related peptide receptor (Homo sapiens) (UniProt Q03431)
Experiment: qHTS for PTHR1 Agonists: Primary Screen; further: nearly all actives have a fitted effect of over 55% in size
Settings: HEK293 GP2 PTHR1 cells, GloSensor cAMP luminescence, 1 h; series mostly up to 115 µM; activation: at the top concentration
Source text: The goal of the proposed studies is to discover new compounds that act as potent agonists on the parathyroid hormone receptor type-1 (PTHR1). The PTHR1 plays critical roles in maintaining blood calcium and phosphate levels, as well as in controlling bone remodeling. PTHR1 agonists could thus be useful for treating diseases such as hypoparathyroidism and osteoporosis. In the former disease, an agonist drug would help maintain normal blood calcium and phosphate levels under conditions of parathyroid hormone deficiency. In the latter disease, an agonist drug would stimulate new bone formation and thus reduce the risk of fracture, under conditions of bone fragility, as occurs in aging.
To that end, we performed a quantitative high-throughput screening (qHTS) of the Molecular Libraries Probe Centers Network (MLPCN) compound libraries at the NIH Chemical Genomics Center (NCGC) for the parathyroid hormone receptor type-1 (PTHR1) using a unique HEK-293-derived cell line (GP2) that expresses the PTHR1 and a glosensor cAMP reporter construct.
NIH Molecular Libraries Probe Production Centers Network [MLPCN]
NIH Chemical Genomics Center [NCGC]
Assay Submitter (PI): Thomas Gardella, Massachusetts General Hospital
4 microL are dispensed into a 1536-well micro plate to yield 3,000 cells/well. The plates are then incubated overnight, after which 4 microL of 0.5 mM of BIoTium Luciferin plus 0.5 mM IBMX are added. They are then incubated at 37 degree for one hour before 23 nL of compounds are added through pinning and then incubated at 37 degree again for another hour. After the plates are kept at room temperature for 15 min before they are read on the ViewLux to measure luminescence.
Potency means the concentration at half of the fitted maximal effect.

Chain of Parathyroid hormone/parathyroid hormone-related peptide receptor (Homo sapiens) (Q03431 whole entry, looked up): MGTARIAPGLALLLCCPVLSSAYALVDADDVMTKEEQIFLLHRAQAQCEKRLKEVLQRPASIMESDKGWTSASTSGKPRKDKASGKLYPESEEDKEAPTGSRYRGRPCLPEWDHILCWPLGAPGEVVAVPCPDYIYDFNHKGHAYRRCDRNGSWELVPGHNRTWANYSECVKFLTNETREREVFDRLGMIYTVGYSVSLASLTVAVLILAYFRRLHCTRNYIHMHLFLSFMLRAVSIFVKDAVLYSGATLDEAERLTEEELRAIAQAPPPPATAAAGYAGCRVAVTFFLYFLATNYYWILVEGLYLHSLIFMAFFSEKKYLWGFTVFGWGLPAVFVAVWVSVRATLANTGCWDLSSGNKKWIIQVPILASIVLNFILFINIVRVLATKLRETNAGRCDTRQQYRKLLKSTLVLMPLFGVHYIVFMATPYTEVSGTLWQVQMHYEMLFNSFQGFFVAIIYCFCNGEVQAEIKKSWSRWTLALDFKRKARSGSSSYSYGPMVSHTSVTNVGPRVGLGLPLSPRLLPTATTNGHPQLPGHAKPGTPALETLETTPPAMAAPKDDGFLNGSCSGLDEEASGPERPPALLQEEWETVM

Row | Structure (SMILES) | outcome | activation | Potency
1 | COc1cccc(NC(=O)N2CCN(C(=O)c3nsc4ccccc34)CC2)c1 | inactive |  | 
2 | CC(=O)N1c2ccc(S(=O)(=O)N3CCCCCC3)cc2CC1C(=O)NCc1ccccc1C (configuration not stated) | inactive |  | 
3 | COc1cc(NC(=O)CCn2nc(C)cc2C)cc(OC)c1OC | inactive |  | 
4 | Cc1[nH]c2ccccc2c1C(c1ccccc1)c1cccs1 (configuration not stated) |  | -5.12% | 
5 | Cc1ccc(NC(=O)CSc2nc3c(c(=O)[nH]2)CN(Cc2ccc4c(c2)OCO4)CC3)cc1C | inactive |  | 
6 | O=C(NCCc1ccccc1)C(=O)NCC(c1ccco1)S(=O)(=O)c1ccccc1 (configuration not stated) | inactive |  | 
7 | Cc1cc(C)cc(NC(=O)Cn2c(=O)c3ccccc3n3nncc23)c1 |  | -0.562% | 
8 | CCOc1ccc(OCC)c(NC(=O)c2c(C)nn(-c3ccccc3)c2-n2cccc2)c1 | inactive |  | 
9 | Cc1cc(C)cc(NS(=O)(=O)c2ccc(-c3cc(C)no3)s2)c1 |  | -34.8% | 
10 | CCC(C)c1ccc2oc(-c3ccc(NC(=O)c4cc5ccccc5o4)cc3)nc2c1 (configuration not stated) | inactive |  | 
11 | COc1ccc(-c2noc(CCC(=O)N(C)c3ccccc3C)n2)cc1 |  | -19.3% | 
12 | CCCCC12CN3CC(C)(CN(C1)C3c1ccc(O)c(OC)c1)C2=O (configuration not stated) | inactive |  | 
13 | CCCCSc1ncnc2c1sc1nc(N3CCOCC3)c3c(c12)CCCC3 |  |  | 79.4 µM (active)
14 | O=C(Cn1nc(C(F)(F)F)c2c1CCCC2)Nc1ccc(Cl)cc1 |  | -28.6% | 
15 | CCOc1ccc(-c2cc(C)n3nc(C(=O)Nc4ccc(C)c(C)c4)cc3n2)cc1 |  | -13.2% | 
16 | CCN(C(=O)Cn1cnc2sc(C)c(S(=O)(=O)N3CCN(c4ncccn4)CC3)c2c1=O)c1ccccc1F |  | -22.9% | 
17 | COC(=O)c1cc(NC(=O)CCc2c(C)nc3c4c(C)cc(C)nc4nn3c2C)cc(C(=O)OC)c1 | inactive |  | 
18 | Cc1cccc(-c2nc(SCC(=O)Nc3cc(C)on3)c3c(=O)n(C)c(=O)n(C)c3n2)c1 |  | -35.6% | 
19 | CSc1ccc(CCNC(=O)c2cnn(-c3ccccc3)c2-n2cccc2)cc1 |  | -0.368% | 
20 | Cc1ccsc1CN(C(=O)c1oc2ccc(Br)cc2c1C)C1CCS(=O)(=O)C1 (configuration not stated) |  | -19.6% | 
21 | Fc1ccc(-n2ncc3c(Nc4ccc(Oc5ccccc5)cc4)ncnc32)cc1 |  | -2.25% | 

Row | Structure (SMILES) | outcome | activation | Potency
22 | COc1ccc(NC(=O)Cn2c(=O)cc(C)c3c(C)nn(-c4cccc(Cl)c4C)c32)cc1OC | inactive |  | 
23 | Cc1ccccc1-c1nc2scc(CCNC(=O)C(=O)Nc3ccc(F)cc3F)n2n1 |  | -0.325% | 
24 | Cc1ccc(C)c(NC(=O)Cn2ccn(-c3ccc(F)cc3)c(=O)c2=O)c1 |  | -0.697% | 
25 | COc1ccc(S(=O)(=O)N2CCN(c3ccc(F)cc3)CC2)cc1-c1noc(C)n1 | inactive |  | 
26 | COc1cccc(-c2n[nH]c3c2C(c2cccc(O)c2)N(C)C3=O)c1 (configuration not stated) |  | -24.7% | 
27 | CCOc1ccc(N(Cc2ccccc2)C(=O)c2nc(S(C)(=O)=O)ncc2Cl)cc1 |  | -96.5% | 
28 | COc1ccc(OC)c(NC(=O)CN2CCCN(Cc3cc(C)ccc3C)S2(=O)=O)c1 | inactive |  | 
29 | NS(=O)(=O)c1ccc(CCNC(=O)CCCn2c(SCC(=O)N3CCCC3)nc3ccsc3c2=O)cc1 |  |  | 21.6 µM (active)
30 | CC(C)Cn1c(C2CC(=O)N(c3ccccc3Cl)C2)nc2ccccc21 (configuration not stated) | inactive |  | 
31 | CCN(CC)S(=O)(=O)c1ccc2c(c1)N(CC(=O)NCc1ccccc1)C(=O)CS2 | inactive |  | 
32 | COC(=O)c1cc(NC(=O)c2sc3ccccc3c2Cl)cc(C(=O)OC)c1 |  | -7.08% | 
33 | COc1ccccc1C(=O)OCc1cc(=O)n2nc(-c3cccs3)sc2n1 |  | -22.8% | 
34 | CCCC12CN3CC(CCC)(CN(C1)C3c1c[nH]c3ccc(OC)cc13)C2=O (configuration not stated) |  | -51.8% | 
35 | CCN(CC)c1ccc(NS(=O)(=O)c2cc(-c3cc(C)no3)ccc2C)c(C)c1 | inactive |  | 
36 | COc1cccc(CNC(=O)C2CCN(S(=O)(=O)c3ccc4c(ccn4C)c3)CC2)c1 | inactive |  | 
37 | CCN(CC)S(=O)(=O)c1ccc2c(c1)c(=O)c(C(=O)N1CCN(c3cccc(Cl)c3)CC1)cn2C |  | -8.06% | 
38 | Cc1ccccc1OCCSc1nc2ccc(NC(=O)c3ccco3)cc2s1 |  | -22.6% | 
39 | Cc1ccc(SCC(=O)Nc2ccc3oc(-c4ccccc4F)nc3c2)cc1 |  | -7.35% | 
40 | COc1ccc(N(C)C(=O)C2CCN(S(=O)(=O)c3cc(Br)cc4c3N(C(C)=O)CC4)CC2)cc1 |  | -10.4% | 
41 | CCN(CC)C(=O)CSc1nc2cc3c(cc2c(=O)n1CCCC(=O)NCc1ccc2c(c1)OCO2)OCO3 |  | -15.7% | 
42 | COc1ccc(NC(=O)CSC2=Nc3ccccc3C3=NC(CC(=O)NCc4ccccc4OC)C(=O)N23)cc1Cl (configuration not stated) |  | -3.88% | 
